High-throughput results from PubChem.
In the library only some 1.1% were active in any assay of this set; here they are far more common.
PfHsp40 rescue – rescue of PfHsp40-mediated yeast toxicity. growth rescue, % at 12.5 µM. S. cerevisiae expressing PfHsp40, growth rescue, ATP luminescence. 340,000 compounds, 0.68% hits; in the data active means growth rescue above about 28%, passing the limit was not always enough; inconclusive means no clear call, values can overlap the other calls;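 further: yeast W303a lacking pdr1 and pdr3 grown in galactose medium; growth measured after three days at 30 °C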
Yp Topo-I inh – blocks Yersinia pestis topoisomerase I activity; Y. pestis Topo-I cleavage product accumulation, plate reader; activity, % at 10 µM; 360,000 compounds, 0.064% hits; AID 504884; in the data active means activity above about 50%, passing the limit was not always enough; inconclusive means no clear call, values can overlap the other calls
PrP UTR inh – suppresses PrP 5' UTR mRNA reporter expression. cell-based PrP 5' UTR mRNA reporter, plate reader. inhibition, % (concentration not given with the values). 340,000 compounds, 0.35% hits; in the data active means inhibition above about 52%; further: 0 = median of the neutral control wells
Mtb BioA inh – blocks M. tuberculosis BioA enzyme activity; purified M. tuberculosis BioA enzyme, plate reader; inhibition, % at 9.99 µM; 360,000 compounds, 0.096% hits; AID 602481; in the data active means inhibition above about 40%; inconclusive means no clear call, values can overlap the other calls
FadD28 binding – inhibitors of Mycobacterium tuberculosis FadD28 bisubstrate binding. FadD28 bisubstrate probe binding, fluorescence polarization. inhibition, % at 12.5 µM. 360,000 compounds, 0.22% hits. AID 588549; in the data active means inhibition above about 8.5%, passing the limit was not always enough; inconclusive means no clear call, values can overlap the other calls
An asterisk follows results filed as active; u = inconclusive; x = no result given.

SMILES | PfHsp40 rescue | Yp Topo-I inh | PrP UTR inh | Mtb BioA inh | FadD28 binding
Cc1ccc2c(C)c3ccc4ccccc4c3c[n+]2c1 | 368* | -33 | -19 | x | -4
CCN(CC)c1ncnc2scc(C3COc4ccccc4O3)c12 (configuration not stated) | 5 | 53* | -26 | 2 | -1
Cc1onc(-c2ccccc2)c1C(=O)NNC(=O)c1ccccc1 | 0 | -3 | -15 | 0 | 0
O=[N+]([O-])c1nn(-c2ccc3c(c2)OCCO3)n(O)c1=Nc1ccc(Cl)cc1 | 0 | 1 | 14 | -1 | -3
O=C(/C=C/NCc1cccnc1)c1ccc(-c2ccccc2)cc1 | 114* | -8 | -10 | -2 | 0
COc1cc(C(=O)Nc2c(C(=O)O)[nH]c3ccccc23)cc(OC)c1OC | -1 | 1 | 6 | 0 | 0
CC=Cc1ccc2n(c1=O)C[C@H]1[C@H](CO)[C@@H](C(=O)O)[C@@H]2N1S(=O)(=O)c1ccccc1F (mixture of isomers) | x | x | x | -2 | x
Cn1ncc2c(O/N=C(\N)c3ccc(C(C)(C)C)cc3)ncnc21 | 73* | 2 | -2 | -2 | 0
CC(C)NC(=O)N(C)C[C@@H]1OCCCC[C@H](C)Oc2ccc(NC(=O)Nc3ccc(C(F)(F)F)cc3)cc2C(=O)N([C@@H](C)CO)C[C@H]1C | x | x | x | 1 | x
N#CC(C#N)=NNc1ccc(S(N)(=O)=O)cc1 | 0 | -17 | -9 | 0 | 25*
O=C(CSc1ccc(-c2ccccn2)nn1)NC1CCCC1 | 221* | -11 | -26 | x | -3
COc1ccc(NC(=O)Cc2ccc(Cl)c(Cl)c2)cn1 | 0 | -4 | -23 | x | -1
CC(C)NC(=O)Nc1ccc2c(c1)C(=O)N([C@@H](C)CO)C[C@H](C)[C@H](CN(C)Cc1ccncc1)O2 | x | x | x | 2 | x
Clc1nc(-c2ccccn2)nc2scc(-c3ccccc3)c12 | 400* | -3 | -16 | 1 | -6
O=c1oc2ccccc2c(O)c1/C=C1\C=Nc2ccccc21 | 110* | -17 | -20 | -1 | -3
COc1ccc(CN(C)C[C@H]2OCCCC[C@@H](C)Oc3ccc(NS(=O)(=O)c4ccc(F)cc4)cc3C(=O)N([C@H](C)CO)C[C@H]2C)cc1 | x | x | x | 0 | x
N#CCCN(C(=O)Nc1ccc(Cl)cc1)c1ccccc1 | 0 | 0 | -18 | 8 | -5
CC(C)N1CC2=C(OC(N)=C(C#N)C2c2cccnc2)/C(=C/c2cccnc2)C1 (configuration not stated) | 0 | 5 | -13 | 43* | -1
COc1ccccc1S(=O)(=O)N1CC[C@H]2[C@H](CO)Nc3ccc(-c4ccccc4)cc3[C@H]21 | x | x | x | 10 | x
C[C@H](CO)N1C[C@H](C)[C@H](CN(C)CC2CCOCC2)Oc2cc(C3=CCCC3)ccc2S1(=O)=O | x | x | x | -1 | x
C[C@@H]1CN([C@H](C)CO)C(=O)Cc2cc(NS(=O)(=O)c3cn(C)cn3)ccc2O[C@H]1CN(C)S(C)(=O)=O | x | x | x | 1 | x
COc1ccc(Cc2nnc3n2N=C(c2cc4ccccc4o2)CS3)cc1OC | 6 | 54* | 7 | -3 | -2
Cc1ccc(Cc2c(C)nc3nc(SCC(=O)N4CCC5(CC4)OCCO5)nn3c2C)cc1 | -1 | 31 | -33 | x | 0
Cc1cccc(C)c1OCC(O)Cn1ccnc1C (configuration not stated) | -1 | -10 | -10 | 0 | -1
CCn1nnc(-c2ccccc2NC(=O)c2cccc(-n3cnnn3)c2)n1 | 2 | 2 | -4 | -1 | 1
SMILES | PfHsp40 rescue | Yp Topo-I inh | PrP UTR inh | Mtb BioA inh | FadD28 binding
O=c1c2ccccc2nc(-c2ccccc2)n1Cc1ccc(Cl)cc1 | 0 | 9 | -1 | 3 | 0
Cc1cc(Nc2ccccc2)nn1C(=O)c1ccc(Br)cc1 | 2 | -2 | -2 | -1 | -2
CCCSC(=S)c1c(C)[nH]n(-c2ccccc2)c1=O | 305* | 5 | -19 | x | 3
Cc1cccc(C)c1NC(=O)COC(=O)c1ccc([N+](=O)[O-])o1 | 32* | -5 | -16 | x | -2
CCC(=O)NNC(=S)NC(=O)c1ccc(C)cc1 | 69* | 4 | -46 | x | -1
N=C(N)c1ccc(/C=C/c2ccc(C(=N)N)cc2O)cc1 | 137* | -34 | -11 | x | -5
Cc1ccc2nc(N3C(=O)CNC3=S)sc2c1 | 2 | -3 | -91 | -1 | -3
CCN(CC)c1ccc2nc3ccc(N)cc3[n+](-c3ccccc3)c2c1 | 0 | 534* | -19 | 22 | 48*
CO[C@H]1CC[C@@H]2CCOc3ccc(C#N)cc3C(=O)N(C)C[C@H](OC)[C@H](C)C(=O)N(C)C[C@@H]1O2 | x | x | x | -2 | x
C/C(CC(=O)Nc1ccccn1)=N\NC(=O)c1ccccc1O | 234* | -5 | -31 | 1 | 1
O=C1c2ccccc2NC(c2ccc(-c3ccc(F)cc3)o2)N1O (configuration not stated) | 168* | -9 | -74 | -2 | -1
O=C(COC(=O)c1ccc([N+](=O)[O-])o1)Nc1ccc2c(c1)OC(F)(F)O2 | x | -8 | x | 1 | -2
O=C(NN=Cc1ccc(O)cc1O)c1ccccc1NS(=O)(=O)c1cccs1 | 70* | -8 | -4 | 5 | 2
COc1cccc(NC(=O)C/C(C)=N/NC(=O)c2ccccc2Cl)c1 | 39* | -3 | -24 | 3 | -3
O=C(O)c1cccc2c3c([nH]c12)CCCC3 | 128* | -6 | -17 | -1 | -2
N#Cc1nc(-c2cccs2)oc1NCCc1ccccc1 | 106* | 18 | -12 | x | 0
COc1ccc(C2=Nn3c(nnc3-c3ccccc3F)SC2)cc1OC1CCCC1 | 13 | 6 | -17 | 2 | -15
O=C(N/N=C/c1c(O)n(Cc2ccccc2)c(=O)c2ccccc12)c1cccnc1 | 431* | -1 | 0 | x | 11*
COc1ccc(/C(O)=C2/C(=O)C(=O)N(CCN3CCOCC3)C2c2ccccn2)cc1 (configuration not stated) | -1 | -6 | -4 | -3 | -1
CSc1ccccc1OCc1cc(C(=O)N2CCN(C)C(c3ccccc3)C2)no1 (configuration not stated) | 78* | 34 | -13 | -3 | -1
CCCCCCC[C@@H](C/C=C/CCC(=O)N(C)C/C(=C/Cl)C/C(=C\C(=O)N1CC(OC)=CC1=O)OC)OC | 37* | 34 | -175 | 0 | -1
Cc1cc(C(=O)N/N=C/c2ccc(O)c(O)c2O)c(C)n1-c1ccccc1 | 87* | -8 | -64 | x | -4
CCCOc1ccc2ccccc2c1/C=C1\SC(=O)NC1=O | 504* | 14 | -20 | 14 | -8
